Screening results deposited in PubChem BioAssay by National Center for Advancing Translational Sciences (NCATS).
An excerpt weighted towards active compounds, which were near 2.2% of everything screened.
TDP43 rescue: TDP-43 toxicity inhibition in yeast; TDP-43 expressing yeast growth rescue, BacTiter-Glo, 24 h; Potency, µM (series often up to 46.1 µM), for the others: at the highest dose growth rescue (activation), usual class: activators; 410,000 compounds, 1.8% hits; AID 652104; also: % of control where 0% means no effect; nearly all actives have a fitted effect of over 50% in size
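Cell-based yeast growth screen: TDP-43 expression induced in galactose, inoculum OD600=0.02 after raffinose pregrowth to mid-log. Read-out BacTiter-Glo luminescence at 24 hr, 30 deg C; inhibition of toxicity seen as signal increase.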
ERG Ets-DNA blk: blocks human ERG Ets domain binding to DNA; P11308; fluorescence polarization, His-ERG Ets domain / labelled DNA; Potency, µM (series often up to 76.9 µM), inactives show top-dose FP activity, negative = inhibition, hits mostly inhibitors; 370,000 compounds, 0.028% hits; active = well fitted inhibition curve with a large enough effect in the polarisation, with a control signal flat; inconclusive = small, poorly fitted or top-dose-only effect, or effect the other way, or a change in a side signal; inactive = no such curve, though single readings can be large or run the other way; the % refers to the polarisation;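 also: polarization taken with two DNA probes labelled with fluorescein and Texas red; % of control where 0% means no effect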
Target sequence (P11308 whole entry, looked up, the tested form may be a part): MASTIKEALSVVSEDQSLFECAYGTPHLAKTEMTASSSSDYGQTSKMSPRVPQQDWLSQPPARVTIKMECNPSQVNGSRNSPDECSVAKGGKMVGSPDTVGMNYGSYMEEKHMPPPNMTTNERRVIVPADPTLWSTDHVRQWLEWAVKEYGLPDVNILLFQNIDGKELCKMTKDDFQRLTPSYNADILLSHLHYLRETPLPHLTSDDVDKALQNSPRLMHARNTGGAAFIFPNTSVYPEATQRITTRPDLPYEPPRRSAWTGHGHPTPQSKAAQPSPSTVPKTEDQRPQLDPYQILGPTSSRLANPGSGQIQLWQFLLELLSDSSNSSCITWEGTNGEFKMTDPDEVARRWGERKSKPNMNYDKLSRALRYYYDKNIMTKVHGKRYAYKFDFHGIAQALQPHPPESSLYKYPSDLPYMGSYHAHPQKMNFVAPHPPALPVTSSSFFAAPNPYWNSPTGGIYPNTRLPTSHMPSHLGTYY
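His-tagged ERG Ets domain (1 uM in the protein solution; 300mM KCl, 50mM Tris-HCl, 1mM EDTA, 1mM DTT, pH 7.5) received compound, then a probe mix of 5 nM fluorescein-DNA and 100nM Texas-615-DNA. Fluorescence polarization was read for both dyes.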
FUS yeast rescue: FUS proteinopathy suppression in yeast; 390,000 compounds, 0.24% hits; Potency, µM (top dose mostly 76.6 µM), actives largely listed as activators; S. cerevisiae FUS-expressing, growth rescue, OD600, 24 h;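 also: plate controls were DMSO vehicle for no effect and reference control for full effect; nearly all actives have a fitted effect of over 55% in size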
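Yeast expressing FUS under galactose induction, OD 0.005 in 2% galactose medium; compounds in a dilution series, 24 h at 30C. Growth rescue by absorbance at 600 nm; CP55940 positive control, DMSO negative.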
aSyn yeast inh: inhibitors of alpha-synuclein toxicity in yeast; Yeast expressing alpha-synuclein, growth rescue, BacTiter-Glo, 24 h; Potency, µM (doses to about 46.1 µM), inactives show at the top dose growth rescue (activation), usual class: activators; 370,000 compounds, 0.14% hits; AID 652106; also: % of control where 0% means no effect; nearly all actives have a fitted effect of over 65% in size
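Galactose-induced alpha-syn yeast (OD600=0.02, raffinose-pregrown) + pinned cpd, 24 hr, 30 deg C; growth by BacTiter-Glo luminescence. Growth restoration scores as activation.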
Mito fusion yeast: blocks mitochondrial division or promotes mitochondrial fusion; S. cerevisiae fusion-defective mutant growth rescue, CellTiterGlo 48 h; Potency, µM (doses to about 46.1 µM), for the others: top-dose growth rescue (activation), usual class: activators; 320,000 compounds, 0.23% hits; also: % of control where 0% means no effect; nearly all actives have a fitted effect of over 45% in size
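Read-out: ATP-based luminescence (CellTiterGlo, 10 min ambient) reporting growth of fusion-defective ts yeast after 48 hours at 37C on glycerol/ethanol YPEG medium in the presence of compound.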
Abeta yeast res: compounds reversing amyloid beta toxicity in yeast | 410,000 compounds, 0.063% hits | Potency, µM (titrated, usually from 46.1 µM), actives largely listed as activators | AID 1347071 | yeast expressing A-beta42, growth rescue, OD600, 48 h; response scale: 0% DMSO, 100% iron-clioquinol control; also: nearly all actives have a fitted effect of over 55% in size
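Growth rescue measured by 600 nm absorbance after 48 h yeast culture at 30 C with compound. Values normalized between DMSO and an equimolar ferric chloride plus clioquinol control.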
* marks the source's active call; other numbers are inactive results; i = inactive; ? = inconclusive; / = not tested or not shown; [ ] = remark or other dose. Unless noted, calls follow the shape of the dose curve; as a rule, active = well fitted curve in the direction sought with a large enough effect; inconclusive = small, poorly fitted or top-dose-only effect, or another doubt; inactive = no such curve, though single readings can be large; an effect the other way counts as inactive or inconclusive. Potency is read from the fitted curve at half-maximal effect.

SMILES	TDP43 rescue	ERG Ets-DNA blk	FUS yeast rescue	aSyn yeast inh	Mito fusion yeast	Abeta yeast res
Cc1ccc(C)c(NC(=O)CCn2nc(C)c3c(C)n(-c4ccccc4)nc3c2=O)c1	-13.0%	-0.9%	i	/	/	i
CCc1ccccc1NC(=O)CN1C(=O)c2cccnc2Oc2ccc(Cl)cc21	18.4%	7.4%	?	/	/	i
Cc1ccc(S(=O)(=O)c2cnc(SCC(=O)Nc3cc(C)cc(C)c3)nc2N)cc1	7.4%	9.8%	i	/	/	i
O=C(c1ccc(F)cc1F)N1CCCC(c2nc(-c3ccc(F)cc3)no2)C1 (configuration not stated)	-11.1%[1.82 µM]	4.1%	i	9.6%	-3.3%	i
Cc1ccc(NS(=O)(=O)c2ccc3[nH]c4c(c3c2)CCCCCC4)cc1C	11.7%	-0.2%	?	3.6%	/	i
O=C(O)/C=C/C(=O)Nc1ccc2c(c1)C(=O)c1ccccc1C2=O	?	-10.0%	i	22.4µM*	6.4%	?
COc1cccc(C(=O)NCCc2csc(-c3ccc(Cl)cc3)n2)c1	35.5µM*	1.2%	i	/	/	i
O=S(=O)(NCc1c(Cl)cccc1Oc1ccccc1)c1ccc(F)cc1	17.8µM*	12.1%	i	5.5%	26.1%	i
CCC[C@H]1[C@@H](NC(=O)c2ccc(C)cc2)CC[C@@]23CCCN2C(=O)CCC[C@@H]13	/	/	i	/	/	/
CC(=O)NC(Cc1ccc(O)cc1)C(=O)NCC(N)C(=O)c1ccccc1 (configuration not stated)	/	/	/	-3.2%	/	/
CC(=O)c1cccc(NC(=O)N2CCCc3ccccc32)c1	?	-3.3%	i	10.2%	-9.5%	i
O=C(Nc1ccc(Cl)cc1)c1csc(COCCO)n1	19.9%	/	i	-4.8%	/	i
O=C(O)c1ccc2c(c1)C(=O)/C(=C\c1ccco1)C2=O	12.8%	-18.8%	i	0.4%	-3.2%	i
Cc1ccc(NC(=O)Nc2cccs2)c(Cl)c1	12.6µM*	-4.8%	i	-19.1%	3.5%	i
Cc1[nH]c(-c2ccc(F)cc2)cc1C(=O)N1CCN(c2ccc(Cl)cc2)CC1	15.8µM*	1.3%	i	?	-65.0%	i
Cc1cccc(N2CCN(C(=O)c3cc4ccc5cccnc5c4[nH]3)CC2C)c1 (configuration not stated)	8.91µM*	-6.4%	?	/	/	i
CC(C)c1cc(-c2cc(C(=O)NCc3ccccc3)on2)nc(NC2CCCC2)n1	?	-3.2%	i	?	-37.7%	i
CC(C)c1ccccc1OCCNC(=O)c1cccnc1	-9.8%[0.397 µM]	-0.3%	i	4.7%	-6.9%	i
Fc1ccc(C2=CC(c3ccc(F)cc3)n3c(nc4ccccc43)N2)cc1 (configuration not stated)	22.4µM*	5.7%	i	/	/	i
COc1cc(NC(=O)c2ccc(-n3cnc4cccnc43)cc2)cc(OC)c1	4.4%	-1.2%	i	12.2%	/	i
O=C1SC(Nc2ccc(Cl)cc2)C(=O)N1Cc1ccccc1 (configuration not stated)	?	-10.7%	i	/	/	?
C/C(=C\C(=S)Nc1ccccc1)Nc1ccc2ccccc2c1	12.6µM*	3.6%	i	-1.8%	1.0%	i
O=C(Nc1cc(Cl)cc(Cl)c1)c1ccc(F)c(S(=O)(=O)N2CCCC2)c1	17.8µM*	0.3%	i	/	/	i
COc1ccc2nc(N3CCN(C(=O)c4ccco4)CC3)sc2c1	20µM*	-3.2%	i	/	/	i
O=C1Cc2ccccc2C(=O)N1	22.4µM*	/	i	-8.0%	/	i
SMILES	TDP43 rescue	ERG Ets-DNA blk	FUS yeast rescue	aSyn yeast inh	Mito fusion yeast	Abeta yeast res
COc1cc(F)ccc1-c1csc(C(O)(c2ccccc2)C(F)(F)F)n1 (configuration not stated)	8.9%	/	i	1.4%	/	i
Cc1cccc(OCC(=O)Nc2ccc3c(c2)OCCO3)c1	17.8µM*	-0.6%	i	-2.2%	9.9%	i
CC(C)(C)OC(=O)NCCCC[C@H](NC(=O)c1nc[nH]c1C(=O)NC(c1ccccc1)c1ccccc1)C(=O)OC(C)(C)C	-8.1%	13.8%	15.8µM*	7.8%	-1.5%	i
CNS(=O)(=O)c1cccc(C(=O)OCc2csc(-c3ccccc3)n2)c1	15.8µM*	3.1%	/	-0.1%	25.1%	i
O=C(c1cc(-c2ccc(O)cc2)on1)N1CCc2ccccc2C1	14.1µM*	0.4%	i	-8.1%	19.5%	i
c1ccc(CNc2ncnc3sc4c(c23)CCCC4)nc1	12.6µM*	0.4%	i	2.3%	6.1%	i
CN(C)S(=O)(=O)c1ccc(NC(=O)c2ccc(Br)o2)cc1	-13.5%	-2.2%	i	-13.3%	1.9%	i
COc1cccc(C(=O)Nc2cccc(NC(=O)c3ccc(Cl)cc3Cl)c2)c1	11.2µM*	-1.2%	i	/	/	i
Cc1c(C(=O)NCC(c2ccc(Cl)cc2)N2CCOCC2)oc2ccccc12 (configuration not stated)	?	-2.9%	i	/	/	i
Cn1c(COc2cccc3ccccc23)nnc1SCC(=O)OC1CCCCC1	25.1µM*	7.1%	?	?	8.7%	i
COc1ccc(/C(N)=N/OC(=O)c2cccs2)cc1	15.8µM*	8.6%	i	-59.6%	4.4%	i
COc1ccc(Cn2c(=O)c3cccnc3n(Cc3cccc(OC)c3)c2=O)cc1	12.4%	3.7%	i	/	/	i
CC(C)CNC(=O)OCc1cn(Cc2cccc(C(F)(F)F)c2)nn1	/	/	i	/	/	/
CC(=O)c1c(C)oc2ccc(N(C(=O)c3ccncc3)S(=O)(=O)c3ccc(F)cc3C)cc12	20µM*	-6.7%	?	/	/	i
COc1ccc2c(c1)CC/C(=C/c1ccco1)C2=O	14.1µM*	6.3%	i	-7.0%	0.1%	i
COC(=O)c1ccccc1NC(=S)NC(=O)c1ccc(C)cc1	20µM*	-3.9%	/	-18.3%	-7.2%	i
COC(=O)c1ccc(C2C=C(c3ccc(Cl)cc3)Nc3nc4ccccc4n32)cc1 (configuration not stated)	10µM*	-2.1%	i	/	/	i
CCN(C(=O)c1cc2c(=O)n(CC)c3ccccc3c2s1)c1cccc(C(F)(F)F)c1	-4.8%	-0.5%	i	/	/	i
COc1cc(NC(=O)N2c3ccccc3Sc3ccccc32)c(C(=O)O)cc1OC	?	-0.3%	i	-1.9%	-1.2%	i
C=CCC[C@H](Cc1ccc(F)cc1)C(=O)OC[C@@H](C)NC(=O)[C@@H](CC=C)CC(=O)N[C@H](CO)Cc1ccccc1	-1.6%	4.9%	25.1µM*	-2.5%	/	i
COc1cccc(-c2nc(SCC(=O)Nc3ccc4c(c3)OCCO4)c(-c3ccc(C)cc3)[nH]2)c1	20µM*	-5.5%	?	/	/	i
